Experiment [1] can be described thus: HepG2 liver cancer cell viability effects, profiling panel, resazurin fluorescence, 24 h, PK04 Diversity Set (AID 1172). Further: test concentration not given here. The following applies: higher = more signal. On the technique in general: Resazurin is reduced to fluorescent resorufin, in cell work by metabolically active cells.
A short description of experiment [2]: basal S. cerevisiae growth modulation, no modifier, primary screen, OD600, strain BY4716, 24 h, basal condition (AID 1173). The following applies: OD600, 24 h, higher = more signal, called active from +8 up or from −8 down.
Experiment [3] can be described thus: MM1S myeloma cell viability, profiling panel, resazurin fluorescence, basal, 24 h, PK04 Diversity Set (AID 1174).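 Further: MM1S multiple myeloma cell line; test concentration not given here.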 The note with it: higher = more signal, called active from +8 up or from −8 down.
Experiment [4] concerns the target Dihydroorotate dehydrogenase (quinone), mitochondrial (Plasmodium falciparum (isolate 3D7)) (UniProt Q08210). Put plainly: PfDHODH enzyme inhibitors, primary screen, biochemical, C-terminal His tag, absorbance 600 nm (AID 1175).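 Further: recombinant parasite enzyme with a five histidine tag at its C terminus; test concentration not given here.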 The following applies: DCIP absorbance 600 nm, higher = more signal, called active from +8 up or from −8 down.
Experiment [5] in a line: P. aeruginosa biofilm formation inhibitors, primary screen, strain PAO1, LB-PBS medium, absorbance 600 nm (AID 1176). Further: test concentration not given here. The note with it: P. aeruginosa PAO1 growth/biofilm, A600, 12 h; higher = more signal.
Experiment [6] can be described thus: S. cerevisiae RM11-1a growth modifiers, primary screen, strain RM11-1a, OD600, basal, 24 h (AID 1177).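 Further: cultures grown under basal conditions with no added stressor; test concentration not given here.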 The following applies: OD600, 24 h, higher = more signal, called active from +8 up or from −8 down.
The nature of experiment [7]: E. coli acrAB mutant growth effects, primary screen, E. coli filamentation inducers, strain DRC39, OD650, 24 h (AID 1178).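 Further: growth measured as culture turbidity by optical density at 650 nm; test concentration not given here.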 The note with it: higher = more signal, called active from +8 up or from −8 down.
Experiment [8] can be described thus: E. coli acrAB mutant growth effects, primary screen, E. coli filamentation inducers, strain DRC39, OD650, 48 h (AID 1179).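 Further: screen aims at cell division blockers that make cells filament.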 The following applies: E. coli DRC39 delta-acrAB growth, higher = more signal, called active from +8 up or from −8 down.
Experiment [9] can be described thus: RPMI8226 myeloma cell viability, profiling panel, resazurin fluorescence, basal, 24 h, PK04 Diversity Set (AID 1180).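 Further: RPMI8826 multiple myeloma cell line at 5000 cells per well; test concentration not given here.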 The note with it: higher = more signal.
The target of experiment [10] is E3 ubiquitin-protein ligase XIAP (Homo sapiens) (UniProt P98170). Briefly: XIAP binders, primary screen, biophysical, small-molecule microarray, fluorescence 635 nm (AID 1181).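 Further: score merges 667 nm emission and signal to noise over triplicate slides.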 The following applies: small-molecule microarray binding, higher = more signal.

Molecules are shown by their SMILES. Active and inactive are the calls of the source. Unless noted, how the calls were made is not given here.

Chain of Dihydroorotate dehydrogenase (quinone), mitochondrial (Plasmodium falciparum (isolate 3D7)) (Q08210 whole entry, looked up): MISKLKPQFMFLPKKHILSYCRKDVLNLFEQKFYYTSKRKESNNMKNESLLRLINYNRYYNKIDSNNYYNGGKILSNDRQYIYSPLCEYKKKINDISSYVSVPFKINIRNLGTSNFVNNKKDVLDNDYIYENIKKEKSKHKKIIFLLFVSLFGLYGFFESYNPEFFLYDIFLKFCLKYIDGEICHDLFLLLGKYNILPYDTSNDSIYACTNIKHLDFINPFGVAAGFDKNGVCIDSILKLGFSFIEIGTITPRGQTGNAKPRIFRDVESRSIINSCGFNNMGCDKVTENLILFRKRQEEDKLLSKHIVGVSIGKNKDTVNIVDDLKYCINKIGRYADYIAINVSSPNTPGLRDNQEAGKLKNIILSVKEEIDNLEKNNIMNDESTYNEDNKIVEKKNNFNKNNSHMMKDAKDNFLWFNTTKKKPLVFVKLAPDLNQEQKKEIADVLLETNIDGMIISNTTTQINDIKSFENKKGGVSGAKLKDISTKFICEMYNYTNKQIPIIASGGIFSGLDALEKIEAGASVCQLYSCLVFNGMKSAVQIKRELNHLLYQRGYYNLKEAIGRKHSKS
Chain of E3 ubiquitin-protein ligase XIAP (Homo sapiens) (P98170 whole entry, looked up): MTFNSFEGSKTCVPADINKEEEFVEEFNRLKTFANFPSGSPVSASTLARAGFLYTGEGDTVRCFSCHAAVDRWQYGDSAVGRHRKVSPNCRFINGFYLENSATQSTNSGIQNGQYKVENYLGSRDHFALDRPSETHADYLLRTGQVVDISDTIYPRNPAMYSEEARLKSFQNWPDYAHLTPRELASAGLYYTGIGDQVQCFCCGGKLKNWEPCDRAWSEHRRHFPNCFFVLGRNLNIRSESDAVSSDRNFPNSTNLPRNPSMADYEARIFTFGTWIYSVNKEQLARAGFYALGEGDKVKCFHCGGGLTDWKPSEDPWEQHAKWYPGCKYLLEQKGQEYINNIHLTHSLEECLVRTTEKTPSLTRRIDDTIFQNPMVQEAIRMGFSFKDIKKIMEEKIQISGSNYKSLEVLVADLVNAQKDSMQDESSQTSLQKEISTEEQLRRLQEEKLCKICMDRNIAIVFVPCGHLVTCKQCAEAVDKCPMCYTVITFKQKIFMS

`COc1ccc(COC(=O)NN=C2C[C@@H](O)[C@@H](O)[C@@H]3[C@@H]4C(=O)N(Cc5ccc6c(c5)OCO6)C(=O)[C@@H]4CC[C@H]23)cc1`: the z-score in experiment [1] is -0.318; in experiment [2], 0.321 (inactive); in [3], -0.0139 (inactive); in [5] it was -0.273 (inactive); in [6], 0.139 (inactive); in experiment [7], 0.586 (inactive). Also, the z-score in experiment [8] is 1.17 (inactive); in [9] it was 0.18. For the same compound, the composite z-score in [4] is -0.394 (inactive); in experiment [10], 0.0498.

`CC(CCN1CCc2nc(-c3ccccc3)c(-c3ccccc3)cc2C1)=NO[C@H](C)c1cn([C@H](CO)Cc2ccccc2)nn1`: the z-score in [1] is -0.391; in experiment [2], -1.74 (inactive); in [3] it was 0.474 (inactive); in experiment [5] it was 0.593 (inactive); in experiment [6] it was -0.222 (inactive); in experiment [7], -0.424 (inactive). Moreover, the z-score in [8] was -1.95 (inactive); in experiment [9], 0.2. Further, the composite z-score in experiment [4] is -1.38 (inactive); in experiment [10], -0.156.

As to `COC(=O)[C@H](C)NC(=O)CCC1CC(OC(=O)NCCc2ccc(F)cc2)CC2(CCCC(COC(=O)NCc3ccccc3)O2)O1` (stereo not given in full), the z-score in [1] was 0.445; in [2], 1.45 (inactive); in [3] it was 1.05 (inactive); in experiment [5] it was 0.119 (inactive); in [6] it was 1.02 (inactive); in experiment [7] it was 0.0734 (inactive). In addition, the z-score in experiment [8] was -0.445 (inactive); in experiment [9], 1.07. Also, the composite z-score in experiment [4] is 0.152 (inactive); in experiment [10], -0.0601.

For `CCO[C@H](c1cc(OC)cc([N+](=O)[O-])c1OC)[C@H](C)[C@@H](OC)[C@H](C)C=CCC(=O)OC`, the z-score in [1] is -0.467; in experiment [2], -0.435 (inactive); in experiment [3], 0.149 (inactive); in [5], -0.303 (inactive); in experiment [6], -0.147 (inactive); in experiment [7] it was -0.508 (inactive). The z-score in [8] is -0.17 (inactive); in experiment [9], 0.0951. The composite z-score in experiment [4] was 0.189 (inactive); in [10], 0.1.

For `CO[C@@H]1COC(=O)[C@@H]2CCCN2C(=O)[C@@H](C)COC(=O)CCC[C@H]1C`, the z-score was -0.668 in [1]; -0.482 (inactive) in [2]; -0.27 (inactive) in experiment [3]; -0.197 (inactive) in experiment [5]; -2.66 (inactive) in experiment [6]; -0.0549 (inactive) in experiment [7]. For the same compound, the z-score in experiment [8] was -0.0609 (inactive); in [9], -0.304. The values for the composite z-score in experiment [4] and in experiment [10] were -1.47 (inactive) and 0.134, respectively.

For `O=C(NN=C1C[C@@H](O)[C@@H](O)[C@@H]2[C@@H]3C(=O)N(Cc4ccccc4)C(=O)[C@@H]3CC[C@H]12)OCc1ccccc1`, the z-score in experiment [1] was 0.604; in experiment [2], -0.921 (inactive); in experiment [3] it was 1.14 (inactive); in [5], 0.471 (inactive); in [6], -0.948 (inactive); in experiment [7], 0.59 (inactive). In addition, the z-score in [8] is -0.783 (inactive); in experiment [9], 0.9. The composite z-score in experiment [4] was -0.993 (inactive); in experiment [10], -0.21.

As to `CC(C)(C)N1C(=O)[C@H]2[C@H]3[C@H](O)[C@H](O)CC(=NOC[C@@H](O)COCc4ccco4)[C@H]3CC[C@H]2C1=O`, the z-score in experiment [1] was -0.488; in experiment [2], 0.262 (inactive); in experiment [3] it was -0.622 (inactive); in experiment [5], -0.0606 (inactive); in experiment [6] it was 0.0001 (inactive); in experiment [7], -0.0207 (inactive). Besides, the z-score in [8] was -0.149 (inactive); in experiment [9], -0.583. Besides, the composite z-score in experiment [4] was 0.748 (inactive); in [10] it was -0.334.

Turning to `O=C1[C@H]2[C@H]3[C@H](O)[C@H](O)CC(=NO[C@@H]4O[C@H](CO)[C@@H](O)[C@H](O)[C@H]4O)[C@H]3CC[C@H]2C(=O)N1c1ccc(F)cc1F`, the z-score in experiment [1] is 0.487; in experiment [2], 0.191 (inactive); in [3], -0.141 (inactive); in experiment [5], -0.377 (inactive); in experiment [6] it was -0.638 (inactive); in experiment [7], 0.166 (inactive). In addition, the z-score in [8] was -0.196 (inactive); in experiment [9], 0.371. The composite z-score in experiment [4] is -1.08 (inactive); in experiment [10], 0.394.

As for `C[C@@H]1CC[C@H]2C(=O)N3[C@@H](CC[C@@H](C)[C@@H]3c3ccc(Br)cc3)C(=O)N2[C@H]1c1ccc(Br)cc1`, the z-score in experiment [1] is -0.346; in [2], 0.0314 (inactive); in experiment [3], 0.208 (inactive); in experiment [5] it was -0.27 (inactive); in experiment [6], 0.973 (inactive); in experiment [7], -0.124 (inactive). Also, the z-score was -1.38 (inactive) in [8] and 0.102 in experiment [9]. Besides, the composite z-score in experiment [4] was 0.553 (inactive); in experiment [10], -0.0056.

In the case of `CO[C@H]1COC(=O)CC=C[C@@H](C)COC(=O)[C@H]2CCCN2C(=O)CC=C[C@H]1C`, the z-score in experiment [1] was -0.3; in [2], -0.872 (inactive); in experiment [3], -0.0093 (inactive); in [5], 0.246 (inactive); in experiment [6] it was 0.473 (inactive); in [7], 1.14 (inactive). Moreover, the z-score is 0.745 (inactive) in experiment [8] and -0.258 in [9]. In addition, the results for the composite z-score in experiment [4] and in experiment [10] were 0.119 (inactive) and 0.0595, respectively.

Consider `COC(=O)[C@H](CCSC)NC(=O)CC=C[C@@H](C)CO`, for which the z-score is -0.838 in experiment [1]; 0.0957 (inactive) in experiment [2]; 0.311 (inactive) in experiment [3]; -0.895 (inactive) in experiment [5]; 0.489 (inactive) in [6]; -1.07 (inactive) in experiment [7]. The results for the z-score in experiment [8] and in experiment [9] were -0.576 (inactive) and 0.475, respectively. For the same compound, the figures for the composite z-score in experiment [4] and in experiment [10] were 0.521 (inactive) and 0.262, respectively.

In the case of `COC(=O)[C@H](C)NC(=O)CCC1CC(OC(=O)NCCc2ccc(F)cc2)CC2(CCCC(COC(=O)NCCOc3ccccc3)O2)O1` (stereo not given in full), the z-score was 0.0903 in experiment [1]; 0.338 (inactive) in experiment [2]; 0.177 (inactive) in experiment [3]; -0.0326 (inactive) in [5]; 0.127 (inactive) in experiment [6]; 0.289 (inactive) in experiment [7]. Moreover, the z-score was -0.451 (inactive) in experiment [8] and -0.0199 in experiment [9]. Further, the composite z-score in [4] is -0.361 (inactive); in experiment [10] it was -0.114.

As for `COc1ccc(O[C@H]2C=C[C@@H](c3ccccc3)O[C@@H]2COC(=O)CCC(C)=NOC[C@@H](O)COCc2ccco2)cc1`, the z-score is 0.206 in experiment [1]; -1.06 (inactive) in [2]; -1.11 (inactive) in [3]; -0.0903 (inactive) in experiment [5]; -1.48 (inactive) in experiment [6]; -0.129 (inactive) in experiment [7]. The z-score in experiment [8] is -0.902 (inactive); in experiment [9], 0.37. In addition, the composite z-score in experiment [4] is -2.35 (inactive); in experiment [10] it was 0.122.

The values are drawn from PubChem BioAssay.
